GLP1R cytotox = cytotoxicity in counter-screen for GLP-1R inverse agonists; HEK293 cAMP-luciferase reporter cells, luminescence, 24 h; Potency, µM (titrated, usually from 38.3 µM), inactives show top-dose activity change, negative = inhibition, usual class: inhibitors; actives 0.13% (n = 410,000);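 note: loss of luciferase light is scored as toxicity; % is set by controls: 0 for no effect and ±100 for the full control effect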
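Seeding density was 200 cells/uL; after overnight-length (12 h) culture, 23 nL compounds went on for 24 h at 37 °C. Readout used a luciferase detection reagent, luminescence taken after 12 min at room temperature.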
GLP-1R agonist = activates the human GLP-1 receptor. P43220. AID 624172. HEK293 GLP-1R CRE-luciferase, luminescence, 4-6 h; cells express a hypersensitive GLP-1R form. Potency, µM (titrated, usually from 45.6 µM), without a hit: at the top dose activation, hits mostly activators. actives 0.007% (n = 380,000); note: % of control where 0% means no effect
GLP1R inv ag = inverse agonists of human GLP-1 receptor; actives 1.6% (n = 410,000); Potency, µM (highest dose often 38.3 µM), without a hit: at the top dose activity change, negative = inhibition, most hits filed as inhibitors; P43220; HEK293 GLP-1R CRE-luciferase, luminescence, 24 h; GLP-1R form is constitutively active; AID 624417; note: % is set by controls: 0 for no effect and ±100 for the full control effect; nearly all actives have a fitted effect of over 55% in size
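Using stably transfected HEK293 (constitutively active GLP-1R, cAMP-luciferase reporter), compounds were incubated 24 hr and luciferase measured by luminescence.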
PTHR1 agonist = PTHR1 (human) receptor agonism; Potency, µM (titrated, usually from 115 µM), without a hit: top-dose activation, most hits filed as activators; actives 0.075% (n = 410,000); HEK293 GP2 PTHR1 cells, GloSensor cAMP luminescence, 1 h; note: nearly all actives have a fitted effect of over 55% in size
Target sequence (Q03431 whole entry, looked up): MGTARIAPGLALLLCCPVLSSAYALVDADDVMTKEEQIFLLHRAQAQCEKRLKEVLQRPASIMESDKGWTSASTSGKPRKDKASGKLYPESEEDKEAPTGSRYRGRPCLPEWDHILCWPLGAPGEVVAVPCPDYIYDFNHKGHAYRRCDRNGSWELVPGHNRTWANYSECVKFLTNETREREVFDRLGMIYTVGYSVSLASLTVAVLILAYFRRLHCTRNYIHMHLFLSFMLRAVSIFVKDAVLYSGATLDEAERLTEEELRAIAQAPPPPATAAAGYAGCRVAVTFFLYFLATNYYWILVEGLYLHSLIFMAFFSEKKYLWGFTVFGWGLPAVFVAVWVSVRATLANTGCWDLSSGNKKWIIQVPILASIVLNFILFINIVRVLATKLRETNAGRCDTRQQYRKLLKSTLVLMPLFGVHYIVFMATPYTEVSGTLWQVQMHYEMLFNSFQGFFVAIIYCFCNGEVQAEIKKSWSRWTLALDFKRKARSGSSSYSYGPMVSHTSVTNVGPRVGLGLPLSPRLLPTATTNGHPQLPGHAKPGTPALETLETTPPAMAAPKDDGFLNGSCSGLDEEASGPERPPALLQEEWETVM
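HEK-293-derived GP2 cells expressing PTHR1 and a GloSensor cAMP reporter, 3,000/well, plated overnight, given luciferin plus IBMX (each 0.5 mM as added) for 1 h at 37 °C, then compound for 1 h at 37 °C. Luminescence was read after 15 min at room temperature.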
An asterisk follows results filed as active; i = inactive; ? = inconclusive; . = no result given; [ ] = remark or other dose. Compounds with a hit are over-represented: about 1.7% of the library has one in this group of screens. Calls come from the whole dose curve; as a rule, active = well fitted curve in the direction sought with a large enough effect; inconclusive = small, poorly fitted or top-dose-only effect, or another doubt; inactive = no such curve, though single readings can be large; an effect the other way counts as inactive or inconclusive. Potency is the fitted concentration of half-maximal effect.

SMILES | GLP1R cytotox | GLP-1R agonist | GLP1R inv ag | PTHR1 agonist
CCn1c2ccccc2c2cc(NC(=O)CNCC3CCCO3)ccc21 (stereo not given) | -10.9% | 9.8% | 10µM* | i
CCCCCCN1C2=NCCN2c2ccccc21 | -17.6% | 2.8% | -24.7% | i
Oc1ccc(NCc2ccccc2OCc2ccccc2F)cc1 | ? | 11.2µM* | 9.2% | -35.9%
COc1cccc(Cn2c(=O)cc(C)c3c(C)nn(-c4ccc(C)cc4)c32)c1 | -7.2% | . | 21.2% | i
Cc1c(Nc2scc(-c3ccccc3)[n+]2-c2ccccc2)c(=O)n(-c2ccccc2)n1C | 7.7% | 0.6% | ? | -38.3%
CC(C)Oc1ccc(C(=O)NC2CCCCC2)cc1 | 5.3% | -4.6% | -2.4% | -21.5%
CCOc1ccc(CCNC(c2nnc(-c3ccccc3)o2)c2ccccc2Cl)cc1OCC (stereo not given) | -0.7% | . | 10µM* | -47.2%
CCN(CC(=O)NCc1ccc(Cl)cc1)C(=O)CSc1ccc(Br)cc1 | 3.8% | 0.0% | 6.31µM* | -42.5%
CCOc1ccc(NC(=O)CC2C(=O)N(c3cccc(C)c3)C(=O)N2Cc2cccnc2)cc1 (stereo not given) | -1.1% | . | -9.8% | -23.0%
O=C(C1=C[C@H](c2ccc(C(F)(F)F)cc2)C[C@H](OCc2ccc(CO)cc2)O1)N1CCN(Cc2ccc3c(c2)OCO3)CC1 | -11.1% | -0.8% | 10µM* | -13.4%
CCOC(=O)N1CCC(NC(=S)Nc2ccc3nc(N4CCN(CC)CC4)cc(C)c3c2)CC1 | ? | 17.8% | 8.91µM* | i
COCCNC(=S)NN=C1CCCCC1 | -0.9%[7.66 µM] | -1.5% | -8.8%[7.66 µM] | 9.4%
Oc1ccc(CNc2ccccc2)c2cccnc12 | ? | -10.3% | 6.31µM* | i
Cc1nc(C)c(-c2ccc(SCC(=O)Nc3ccc(Br)cc3)nn2)s1 | 5.6% | . | 6.3% | -44.9%
CCC1=Nc2cc(C(=O)NCc3cccnc3)ccc2Sc2ccc(C)cc21 | ? | 17.1% | 1.78µM* | ?
O=C(NCC(c1ccco1)N1CCCC1)c1cc2cc(Cl)ccc2o1 (stereo not given) | 11.2% | 14.2% | 10µM* | -12.5%
NCCCNCCCCNC(=O)C(O)NC(=O)CCCCCCN=C(N)N (stereo not given) | . | -1.5% | . | .
COc1ccc(OC)c(-c2csc(NC(=O)c3ccc(F)cc3)n2)c1 | -18.9% | -2.1% | 10µM* | -12.8%
CCc1cccc(NC(=O)C2CCC(CNS(=O)(=O)c3ccc(Br)s3)CC2)c1 (stereo not given) | -15.1% | . | ? | -32.9%
CC(C)(C)OC(=O)N1CCC(c2c(C(=O)Nc3ccc4c(c3)OCO4)cnn2-c2ccc(F)cc2F)CC1 | -4.8% | . | ? | i
CCOC(=O)c1cc(-c2ccccc2)n(-c2cccc(C(=O)Nc3cccc(C(C)=O)c3)c2)c1C | -25.7% | . | 5.62µM* | -40.4%
COc1ccc(-c2noc(-c3ccc(NC4CCCC4)c([N+](=O)[O-])c3)n2)cc1 | 11.8% | . | 10.0% | ?
COc1cc(C(C[N+](=O)[O-])c2c(N)n(C)c(=O)n(C)c2=O)ccc1O (stereo not given) | -4.0% | -3.4% | -19.8% | -40.9%
O=C(Nc1ccc2c(c1)OCCO2)c1cccc(Cl)c1Cl | -12.3% | -2.2% | 11.2µM* | -21.3%
Cc1ccc(NS(=O)(=O)c2cc(NC(=O)c3ccc4c(c3)NC(=O)CS4)ccc2Cl)c(C)c1 | ? | -3.3% | 2.51µM* | -89.9%
O=C(NCc1ccccc1)C1CCN(S(=O)(=O)c2ccc3c(c2)CCCN3C(=O)C2CCC2)CC1 | -6.4% | . | -1.3% | -16.1%
COc1cccc(CCNc2ncnc3c2nnn3C)c1 | -12.4% | . | -4.5% | -63.4%
Cn1ncc(C(=O)N2CCN(c3ccc(F)cc3)CC2)c1C1CCN(C(=O)OC(C)(C)C)CC1 | -1.3% | . | -6.1% | i

From PubChem
